Screens from PubChem.
AmpC inh no det: blocks E. coli AmpC beta-lactamase in absence of detergent; P00811; AmpC nitrocefin hydrolysis, absorbance 480 nm, no detergent; Potency, µM (series often up to 28.7 µM); 1.8% of 71,000 active; AID 585
Target sequence (P00811 whole entry, looked up): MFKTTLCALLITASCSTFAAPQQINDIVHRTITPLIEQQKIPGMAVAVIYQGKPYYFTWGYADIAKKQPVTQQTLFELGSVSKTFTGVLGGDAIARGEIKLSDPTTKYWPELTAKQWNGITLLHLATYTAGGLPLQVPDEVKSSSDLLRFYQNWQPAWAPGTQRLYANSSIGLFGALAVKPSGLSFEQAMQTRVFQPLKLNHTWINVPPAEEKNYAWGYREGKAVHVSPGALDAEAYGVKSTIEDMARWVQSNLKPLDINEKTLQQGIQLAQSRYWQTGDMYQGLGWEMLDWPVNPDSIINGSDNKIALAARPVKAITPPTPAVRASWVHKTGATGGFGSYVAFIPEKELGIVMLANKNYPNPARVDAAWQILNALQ
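AmpC in 20 mM phosphate buffer pH 7.0 was preincubated 15 min at room temperature with compounds. Nitrocefin (800 uM stock) was then added and hydrolysis followed at 480 nm every 20 s for 4 min.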
Anthrax LT inh: blocks cellular internalization of anthrax lethal toxin. 0.67% of 70,000 active. Cells, anthrax lethal toxin internalization, FRET ratio (460/530). AID 912. Potency, µM (titrated, usually from 40 µM), most hits filed as inhibitors; also: nearly all actives have a fitted effect of over 50% in size
AmpC inh det: inhibitors of E. coli AmpC beta-lactamase with detergent | AID 584 | purified AmpC, nitrocefin hydrolysis with detergent | 0.09% of 71,000 active | Potency, µM (series often up to 28.7 µM); active = well fitted curve in the direction sought with a large enough effect; inconclusive = small, poorly fitted or top-dose-only effect
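E. coli AmpC (5.3 nM) in 20 mM phosphate pH 7.0 with 0.01% Triton X-100, preincubated 15 min RT with compound; nitrocefin (2 uL of 800 uM stock) hydrolysis followed by 480 nm absorbance every 20 s over 4 min.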
Prx2 Sm inh: Schistosoma mansoni Prx2 inhibition. S. mansoni Prx2 activity coupled to TGR/GSH (TGR is thioredoxin glutathione reductase), NADPH fluorescence loss, qHTS. 0.07% of 65,000 active. AID 448. Potency, µM
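Purified S. mansoni TGR and Prx2 in pH 7.4 phosphate buffer with EDTA and Tween-20 were preincubated with compounds for 15 min. Further NADPH/GSH was added, then a 2.5 mM H2O2 aliquot initiated turnover, followed kinetically by NADPH fluorescence.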
A number is an active result; – = inactive; ? = inconclusive; · = not tested or not shown; ! = not confirmed by another sample; [ ] = remark or other dose. Shown are actives, neighbours in structure and some others; about 2.4% of the full set was active somewhere. Unless noted, calls follow the shape of the full dose curve.

SMILES	AmpC inh no det	Anthrax LT inh	AmpC inh det	Prx2 Sm inh
CC(CCc1ccco1)NC(=O)Cn1ncc2c(=O)oc3ccccc3c21 (configuration not stated)	4µM[single pt active]	–	–	–
COc1cccc(NC(=O)c2oc3ccccc3c2NC(=O)C(C)(C)C)c1	–	13µM	–	–
Cc1cc(C(=O)NCCN2CCCCC2C)n(-c2ccccc2)n1 (configuration not stated)	–	–	–	–
CC=C(Cl)Cl	–	–	–	·
CCN1CCCC1CNC(=O)c1cc2c(-c3cccc(OC)c3)nn(C)c2s1 (configuration not stated)	–	16µM	–	–
Cc1cc(C)n(CCc2nc(-c3cc4ccccc4o3)cs2)n1	–	25µM	–	–
Cc1c(Cl)cccc1NC(=O)C[C@H]1Sc2ccccc2NC1=O	–[5.75 µM]	–[8 µM]	–[5.75 µM]	–
O=C(O)Cc1cc(Cl)ccc1O	–[5.75 µM]	–[8 µM]	–[5.75 µM]	–
COc1ccc(-c2nc3cnc(OC)nc3n(Cc3cccc(OC)c3)c2=O)cc1	–	?	–	–
C=C(C)CSc1nc(N)c(C#N)c(-c2ccc(C)cc2)c1C#N	6.31µM	?	–	–
Cc1nc(NCc2ccccc2)c2nc(-c3ccccc3)n(CCN3CCCCC3)c2n1	–	?	–	·
CC(C)CN1CC[C@@]2(CCCN(C(=O)c3ccco3)C2)C1	–	–	–	–
Cc1ccccc1NC(=O)CN1C(=O)COc2ccc(Cl)cc21	–	10µM	–	–
COC(=O)c1ccc(C(NC(=O)OCc2ccccc2)/C(C)=C/[C@@H](C)C(=O)N2CCN(C)CC2)cc1 (some centres not stated)	–	–	–	·
Clc1ccc(C(c2ccc(Cl)cc2)C(Cl)(Cl)Cl)cc1	?	6.31µM	–	·
CCN1CCN(CCNC(=O)C2CCCN(Cc3nc(-c4cccc(Cl)c4)oc3C)C2)CC1 (configuration not stated)	–	3.98µM	–	–
Cc1ccc2c(c1)NC(=O)C(CC(=O)NC1CCCCC1C)O2 (configuration not stated)	4µM[single pt active]	–	–	–
Cc1noc(C)c1S(=O)(=O)N(CC(=O)N1CCn2c1nc1ccccc12)c1ccc(C(C)C)cc1	3.98µM[single pt active]	?	–	–
CC(C)(C)NC(=O)c1ccc(NC(=O)C2COc3ccccc3O2)cc1 (configuration not stated)	–	–	–	–
CC(=O)N(O)[C@@H]1c2cc(C#N)ccc2OC(C)(C)[C@H]1O	·	–	·	·
COc1cccc(-c2ccc3ncnc(NCc4cccs4)c3c2)c1	6.3µM	13µM	10µM	–
CS(=O)(=O)c1ccc(Cn2c3c(c4cc(F)cc(F)c42)CCC[C@H]3CC(=O)O)cc1	–	–	–	–
CC1(C(=O)NC2CCCCC2)CCC(=O)N1Cc1cccs1 (configuration not stated)	4µM[single pt active]	–	–	–
c1ccc(CCNc2ccc3nncn3n2)cc1	3.16µM[single pt active]	–	–	–
CCOC(=O)N1CCN(c2c(N3CCc4ccccc43)c(=O)c2=O)CC1	4µM[single pt active]	?	–	·
SMILES	AmpC inh no det	Anthrax LT inh	AmpC inh det	Prx2 Sm inh
Fc1ccc(C2CC(c3ccccc3)n3ncnc3N2)cc1 (configuration not stated)	–	–	–	–
CN(C)c1ccc(-c2cncnc2NCCN2CCOCC2)cc1	–	?	–	?
ClC1=C(Cl)C2(Cl)C3C(Cl)C=CC3C1(Cl)C2(Cl)Cl (configuration not stated)	–	15.8µM	–	·
COc1ccc(C(=O)N2CCC3(CCN(Cc4cc(C(F)(F)F)cc(C(F)(F)F)c4)CC3)CC2)cc1	–	–	–	–
NS(=O)(=O)c1ccc(NC(=O)CCC2CCCCC2)cc1	7.9µM	–	–	·
COC(=O)[C@@H]1CC[C@H](C)[C@@H](c2ccc(C)cc2)N1C(=O)c1ccc(/C=N\OC[C@@H](C)[C@H](OCc2ccccc2)C(C)C)cc1	·	–[8 µM]	·	·
O=C=Nc1ccc(Cl)c(Cl)c1	?	15.8µM	–	·
O=C(O)c1ccccc1-c1c2cc(Br)c(=O)cc-2oc2[c]([Hg])c(O)c(Br)cc12	–	?	–	0.037
CCN(CC)c1ccc(NC(=O)c2ccc(Br)o2)cc1	–	13µM	–	·
CS(=O)(=O)N(Cc1ccco1)CC(O)Cn1c2ccccc2c2ccccc21 (configuration not stated)	–	10µM	–	–
CC(C)(Oc1ccc(-c2cccc3ccccc23)cc1)C(=O)O	–[5.75 µM]	–[8 µM]	–[5.75 µM]	–
Cn1c(C[C@@H](O)c2nc3ccccc3n2C)nc2ccccc21	–[5.75 µM]	–[8 µM]	–[5.75 µM]	–
CCCCN(CC)S(=O)(=O)c1ccc(C(=O)Nc2nnc(-c3ccccc3Cl)o2)cc1	6.31µM	–	–	–
C#CCCCO/N=C1/C[C@@H](O)[C@@H](O)[C@@H]2[C@@H]3C(=O)N([C@@H](C)c4ccccc4)C(=O)[C@H]3CC[C@H]12	·	–[8 µM]	·	·
COc1ccc(CCNC(=O)CSc2nc(N)c(C#N)c(-c3cccs3)c2C#N)cc1OC	–	?	–	–
Cc1cc(=Nc2ccc3c(c2)c(N)cc(C)[n+]3C)nc(N)n1C	–[5.75 µM]	–[8 µM]	–[5.75 µM]	–
CC(C)COC(=O)c1nnsc1NC(=O)Nc1ccccc1	16µM[single pt active]	–	–	–
O=C(CN(C1CC1)S(=O)(=O)c1ccc(S(=O)(=O)NC2CCCCC2)cc1)Nc1ccccc1	–	10µM	–	–
O=C(NCCN1CCN(c2ccccc2F)CC1)C1CCCN(S(=O)(=O)c2cnc[nH]2)C1 (configuration not stated)	4µM[single pt active]	–	–	–
COc1cccc(C2CC(c3ccccc3OC)n3ncnc3N2)c1 (configuration not stated)	4µM[single pt active]	–	–	–
COC(=O)[C@@]1(Cc2ccc(OC)cc2)[C@H]2c3cc(C(=O)N4CCCC4)n(CCc4ccc(O)c(OC)c4)c3C[C@H]2CN1C(=O)c1ccccc1	–	?	–	–
CN1CCN(CCCNC(=O)c2ccc(CS(=O)(=O)c3ccc(Br)cc3)o2)CC1	–	–	–	–
O=C(C1=C(O)C(=O)N(Cc2ccccc2)C1c1ccncc1)c1ccco1 (configuration not stated)	–	–	–	–
CC(=O)N[C@H](c1ccccc1)[C@@]1(C)C[C@@H]1[C@@H](C)C(=O)Nc1ccc2ccccc2c1	–	?	–	–
Oc1cc(Cl)c(Cl)cc1Cl	–	?	–	·
SMILES	AmpC inh no det	Anthrax LT inh	AmpC inh det	Prx2 Sm inh
CCOC(=O)C1CCN(c2c(N3CCN(c4ccccc4OC)CC3)c(=O)c2=O)CC1	–	–	–	–
Cc1ccc(S(=O)(=O)Oc2ccc(N=Nc3ccc(-c4ccc(N=Nc5c(O)ccc6cc(S(=O)(=O)O)cc(S(=O)(=O)O)c56)c(C)c4)cc3C)cc2)cc1	0.32µM	16µM	–	·
COc1ccc(NC(=O)Nc2cccc(C)n2)cc1	4µM[single pt active]	–	–	–
O=C(CSc1nnc(-c2ccccc2)o1)N1CCN(c2ccccc2)CC1	12.6µM[single pt active]	?	–	–
CC1(CC(=O)O)O[C@H]2CCCCC[C@H]2O1 (some centres not stated) (tested in a mixture with another compound)	–[5.75 µM]	–[8 µM]	–[5.75 µM]	–
O=C(NCCCN1CCCC1)c1ccc(CS(=O)(=O)c2ccc(Br)cc2)o1	3.98µM[single pt active]	–	–	–
